Experimental findings from PubChem BioAssay are described below.

What is called inhibition is the relative decrease from the control value, in per cent.

Results filed as inconclusive are left out. Active and inactive are the calls of the source.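 How the source made its calls, unless noted: active means percent response above 42, roughly 3 SD of non-fluorescent test compounds; inactive means the rest.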

Experiment [1] is described as follows: yeast TOR pathway RPL19A-GFP modulators, primary screen, cell-based, S. cerevisiae, multiplex flow cytometry (AID 1862; in the data active means percent of DMSO control GFP below about 86%;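 further: lower values mimic rapamycin by blocking the RPL19A rise seen in DMSO cells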). Particulars: S. cerevisiae RPL19A-GFP strain, flow cytometry fluorescence, 3 h; at 10 µM; stronger effect = lower value. (In flow cytometry, cells or beads pass a laser one at a time.)
The nature of experiment [2]: modulators of MEP2-GFP levels in yeast, primary screen, S. cerevisiae, multiplex flow cytometry (AID 1867;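 active means GFP response, as percent of the DMSO control, above the screen-wide mean plus 3 SD, about 139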;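 further: median GFP channel fluorescence of barcode-gated MEP2-GFP cells measured by flow cytometry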). Particulars: S. cerevisiae MEP2-GFP strain, 3 h, at 10 µM, stronger effect = higher value, 100% means same as DMSO wells.
A short description of experiment [3]: modulators of CIT2-GFP expression in yeast, primary screen, S. cerevisiae, GFP fusion, multiplex flow cytometry (AID 1870;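 active means percent response above a set limit, the screen-wide mean plus 3 SD, cut at about 130% in these data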;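 further: barcoded CIT2-GFP strain pooled with four other GFP strains with rapamycin as positive control; median GFP fluorescence per well over plate mean of DMSO wells so 100% = DMSO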). Particulars: 3 h, at 10 µM, stronger effect = higher value.
Experiment [4] in a line: modulators of LAP4-GFP expression in yeast, primary screen, S. cerevisiae, multiplex flow cytometry (AID 1873;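 active means GFP signal, as percent of the solvent control, above the screen mean plus 3 SD, about 149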). Particulars: 3 h, at 10 µM, stronger effect = higher value.
A short description of experiment [5]: modulators of AGP1-GFP expression in yeast TOR pathway, primary screen, cell-based, multiplex flow cytometry, S. cerevisiae (AID 1887;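 active means GFP signal above the screen-wide mean plus 3 SD, that is over about 124.5% of the solvent control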;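 further: AGP1-GFP fusion strain of S. cerevisiae within a five-strain barcoded multiplex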). Particulars: 3 h, at 10 µM, stronger effect = higher value.
Experiment [6] is described as follows: inhibitors of CD8+ T cell-vesicle binding, pilot screen, LFA-1/ICAM-1 modulator project, MLPCN validation set, flow cytometry (AID 2523;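 active means response below a set limit, under 55% cells CD8-positive and vesicle-bound, and CD8 cells' 90th-percentile brightness under 279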;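 on vesicle binding response: mean PE anti-B7-1 fluorescence of CD8+ cells relative to row control; 100% = QL9-loaded vesicles with DMSO vehicle in the same plate row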). Particulars: 2C mouse CD8+ T cells, at 7 µM, stronger effect = lower value; double positive events: measured here: CD8+/vesicle+ event percentage.
Experiment [7] has as its target Integrin beta-1 (Homo sapiens) + Integrin alpha-4 (Homo sapiens) (UniProt P13612+P05556). Description: inhibition of HUTS-21 binding to VLA-4, pilot screen, VLA-4 allosteric modulator project, U937 cells, HUTS-21 mAb, flow cytometry, validation set (AID 2674;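 active means inhibition above 50%, about 3 SD of the validation set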;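 further: antibody binding induced by the VLA-4 ligand LDV present at three times its Kd; 0% = LDV ligand with antibody and no compound and 100% = antibody without LDV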). Particulars: HUTS-21 LIBS mAb binding, at 6.7 µM, stronger effect = higher value, binding induced by LDV ligand.
Experiment [8] is described as follows: superoxide lowering in aged yeast cells, pilot screen, validation compound set (AID 2706;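 active means superoxide response below 65% of plate, a cut near 3 SD across the whole screen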;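 further: yeast exposed to compound for one week at 30 degrees C before staining; 100% = mean of all compound wells on the same plate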). Particulars: S. cerevisiae aging, superoxide DHE fluorescence; at 10 µM; stronger effect = lower value.
The target of experiment [9] is Beta-adrenergic receptor kinase 1 (Homo sapiens) (UniProt P25098). In words: GRK2 binders displacing RNA aptamer, biochemical, validation, human GRK2, bead flow cytometry (AID 488806;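 active means aptamer binding inhibition above 30%, about 3 SD of noise from non-fluorescent compounds; inactive means inhibition at or below 30%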). Particulars: bead-bound GRK2, FAM-aptamer displacement, at 10 µM, stronger effect = higher value.
Sequence of Beta-adrenergic receptor kinase 1 (Homo sapiens) (P25098 whole entry, looked up): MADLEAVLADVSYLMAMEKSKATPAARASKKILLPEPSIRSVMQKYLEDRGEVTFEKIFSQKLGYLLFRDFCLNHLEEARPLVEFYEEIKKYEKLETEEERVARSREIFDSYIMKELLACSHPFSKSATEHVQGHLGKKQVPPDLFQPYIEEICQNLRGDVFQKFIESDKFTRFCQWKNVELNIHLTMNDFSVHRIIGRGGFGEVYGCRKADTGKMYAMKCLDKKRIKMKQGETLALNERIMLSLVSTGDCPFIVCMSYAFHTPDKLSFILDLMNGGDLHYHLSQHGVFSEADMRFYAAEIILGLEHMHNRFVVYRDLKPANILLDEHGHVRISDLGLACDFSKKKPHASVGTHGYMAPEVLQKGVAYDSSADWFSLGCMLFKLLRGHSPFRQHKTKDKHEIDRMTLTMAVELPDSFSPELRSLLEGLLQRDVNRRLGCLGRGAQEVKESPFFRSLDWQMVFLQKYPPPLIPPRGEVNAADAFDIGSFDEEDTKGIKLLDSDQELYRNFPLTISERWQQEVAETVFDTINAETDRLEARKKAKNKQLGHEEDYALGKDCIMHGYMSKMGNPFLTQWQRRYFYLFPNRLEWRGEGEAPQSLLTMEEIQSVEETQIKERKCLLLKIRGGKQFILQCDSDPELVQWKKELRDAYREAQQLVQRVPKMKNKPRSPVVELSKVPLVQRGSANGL
Experiment [10] concerns the target Beta-2 adrenergic receptor (Homo sapiens) (UniProt P07550). In words: beta2AR agonists driving receptor internalization, pilot screen, cell-based, FAP fluorogen, flow cytometry, validation set (AID 504459).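 Further: agonist-driven loss of surface beta2AR via internalization measured by FAP dye flow cytometry.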 Particulars: Am2.2-beta2AR cells, FAP surface receptor flow cytometry; at 10 µM; stronger effect = higher value.
In experiment [11] the target is AP-2 complex subunit beta (Homo sapiens) (UniProt P63010). Description: inhibitors of arrestin peptide binding to AP2, pilot screen, biochemical, validation set, GST-AP2 beads, flow cytometry (AID 504541;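 active means inhibition above 54%, about 3 SD of non-fluorescent compounds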;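 further: AP2 carries R879A mutation and is captured from E. coli lysate; bead-bound FITC arrestin peptide fluorescence measuring arrestin peptide binding to AP2; 0% = DMSO wells and 100% = excess unlabeled arrestin peptide control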). Particulars: FITC arrestin peptide, at 10 µM, stronger effect = higher value, AP2 beta2 appendage fragment, R879A mutant.
Sequence of AP-2 complex subunit beta (Homo sapiens) (P63010 whole entry, looked up, the tested form may be a part, one chain of several): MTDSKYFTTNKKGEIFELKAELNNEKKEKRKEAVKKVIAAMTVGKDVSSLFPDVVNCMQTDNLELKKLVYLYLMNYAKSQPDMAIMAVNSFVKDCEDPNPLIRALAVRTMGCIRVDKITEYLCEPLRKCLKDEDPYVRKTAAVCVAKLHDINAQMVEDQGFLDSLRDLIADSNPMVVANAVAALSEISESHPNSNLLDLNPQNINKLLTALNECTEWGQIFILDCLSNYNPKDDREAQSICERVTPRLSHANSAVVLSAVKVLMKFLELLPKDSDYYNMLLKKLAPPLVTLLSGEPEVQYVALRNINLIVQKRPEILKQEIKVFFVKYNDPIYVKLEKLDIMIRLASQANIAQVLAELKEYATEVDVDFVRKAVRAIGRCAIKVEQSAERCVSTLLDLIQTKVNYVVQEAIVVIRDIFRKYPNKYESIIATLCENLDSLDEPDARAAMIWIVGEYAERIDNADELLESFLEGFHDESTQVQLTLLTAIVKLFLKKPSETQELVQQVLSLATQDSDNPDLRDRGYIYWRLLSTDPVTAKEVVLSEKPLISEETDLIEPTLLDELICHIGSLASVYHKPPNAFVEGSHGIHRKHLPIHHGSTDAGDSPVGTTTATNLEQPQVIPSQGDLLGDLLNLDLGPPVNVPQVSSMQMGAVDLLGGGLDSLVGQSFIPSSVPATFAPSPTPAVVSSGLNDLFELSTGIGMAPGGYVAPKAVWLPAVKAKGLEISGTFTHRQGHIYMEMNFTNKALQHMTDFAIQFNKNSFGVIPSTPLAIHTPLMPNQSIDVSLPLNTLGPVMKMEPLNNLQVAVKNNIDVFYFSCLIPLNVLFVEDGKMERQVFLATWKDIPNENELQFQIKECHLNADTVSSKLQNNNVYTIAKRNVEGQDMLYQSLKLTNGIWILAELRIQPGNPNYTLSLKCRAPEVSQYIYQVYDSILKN
A short description of experiment [12]: yeast V-ATPase proton transport modulators, S. cerevisiae, pHLuorin, HTS validation (AID 504600; in the data active means response above about 15%;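 further: plate controls were DMSO for no effect and reference compound for full effect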). Particulars: S. cerevisiae pHLuorin cytosolic pH, at 10 µM, stronger effect = higher value.
In experiment [13] the test system is anti-desmoglein-3 scFv antibody binding to human DSG3. Description: inhibitors of anti-DSG3 scFv binding to DSG3, pilot screen, biochemical, validation compound set, bead-based, flow cytometry (AID 588368;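 active means binding below the plate cutoff, the plate median minus 3 SD, with a reading above zero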;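 further: signal is the median channel fluorescence of bead-bound GFP antibody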). Particulars: Protein G beads, DSG3-Fc, scFv-GFP binding, at 10 µM, stronger effect = lower value.
A short description of experiment [14]: inhibitors of fungal efflux pumps CDR1, CDR2, MDR1, pilot screen, validation compound set, multiplex, phenotypic (AID 588506;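 active means efflux inhibition above 0.42, the validation set average plus 4 SD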;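 further: Nile Red retained in cells so higher fluorescence means more efflux inhibition; 0 = negative control wells and 1 = enniatin B 25 µM full block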). Particulars: S. cerevisiae pump-expressing triplex, Nile Red efflux flow cytometry; at 10 µM; stronger effect = higher value; the pumps come from Candida albicans.
Experiment [15] deals with ATP-binding cassette sub-family B member 6 (Homo sapiens) (UniProt Q9NP58). Description: ABCB6 transporter inhibitors, pilot screen, K562-ABCB6 cells, flow cytometry, validation set (AID 588550;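 active means inhibition above the screen-wide mean plus 3 SD, about 51%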;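 further: 0% = DMSO wells and 100% = benzethonium chloride 70 µM positive control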). Particulars: K562-ABCB6 porphyrin accumulation, 1 h, at 10 µM, stronger effect = higher value.
Sequence of ATP-binding cassette sub-family B member 6 (Homo sapiens) (Q9NP58 whole entry, looked up): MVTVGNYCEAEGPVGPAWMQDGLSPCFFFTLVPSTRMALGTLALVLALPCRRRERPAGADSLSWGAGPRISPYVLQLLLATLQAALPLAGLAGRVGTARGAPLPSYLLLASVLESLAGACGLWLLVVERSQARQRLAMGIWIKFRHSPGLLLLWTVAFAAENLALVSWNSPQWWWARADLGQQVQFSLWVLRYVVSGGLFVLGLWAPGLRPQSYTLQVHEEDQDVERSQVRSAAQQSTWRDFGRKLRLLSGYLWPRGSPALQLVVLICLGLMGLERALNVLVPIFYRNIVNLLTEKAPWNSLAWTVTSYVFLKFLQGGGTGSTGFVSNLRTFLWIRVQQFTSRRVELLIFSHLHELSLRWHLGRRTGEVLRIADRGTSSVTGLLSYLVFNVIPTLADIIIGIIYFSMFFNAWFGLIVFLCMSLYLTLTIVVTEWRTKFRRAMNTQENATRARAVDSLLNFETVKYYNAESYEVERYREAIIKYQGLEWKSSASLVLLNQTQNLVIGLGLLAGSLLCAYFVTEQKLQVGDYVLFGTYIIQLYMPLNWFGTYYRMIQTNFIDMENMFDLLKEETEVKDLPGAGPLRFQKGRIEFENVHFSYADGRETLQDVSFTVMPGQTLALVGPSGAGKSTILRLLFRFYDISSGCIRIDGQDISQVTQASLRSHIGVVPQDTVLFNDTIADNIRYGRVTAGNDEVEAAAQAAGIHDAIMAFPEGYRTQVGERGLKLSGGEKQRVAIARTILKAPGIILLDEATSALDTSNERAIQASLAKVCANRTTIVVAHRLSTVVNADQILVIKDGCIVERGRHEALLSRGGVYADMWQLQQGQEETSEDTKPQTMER
The nature of experiment [16]: promoters of myeloid differentiation in arrested cells, primary screen, cell-based, GFP/MAC1 double positive, flow cytometry, validation set (AID 588685;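 active means differentiation response of at least 50%, scaled between solvent and reference control, from cells with both markers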;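 further: compound exposure lasts four days before antibody staining and flow analysis; 0% = DMSO wells and 100% = 5 µM fulvestrant positive control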). Particulars: ER-HoxA9 marrow cells, stronger effect = higher value, normalized: vehicle 0, fulvestrant 100.

Sequence of Beta-2 adrenergic receptor (Homo sapiens) (P07550 whole entry, looked up): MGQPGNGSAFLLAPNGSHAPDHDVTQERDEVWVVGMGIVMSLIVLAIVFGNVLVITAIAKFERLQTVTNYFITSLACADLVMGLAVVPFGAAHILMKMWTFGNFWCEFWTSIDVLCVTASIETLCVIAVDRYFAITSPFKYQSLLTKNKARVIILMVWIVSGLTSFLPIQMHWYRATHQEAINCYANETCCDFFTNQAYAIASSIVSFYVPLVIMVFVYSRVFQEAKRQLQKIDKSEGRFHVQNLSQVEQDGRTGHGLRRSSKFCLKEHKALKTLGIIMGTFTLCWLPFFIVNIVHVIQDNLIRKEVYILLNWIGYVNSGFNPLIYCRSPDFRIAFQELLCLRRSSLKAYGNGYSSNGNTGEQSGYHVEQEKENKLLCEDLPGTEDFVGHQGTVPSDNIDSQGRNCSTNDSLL
Sequence of Integrin beta-1 (Homo sapiens) + Integrin alpha-4 (Homo sapiens) (P05556 whole entry, looked up): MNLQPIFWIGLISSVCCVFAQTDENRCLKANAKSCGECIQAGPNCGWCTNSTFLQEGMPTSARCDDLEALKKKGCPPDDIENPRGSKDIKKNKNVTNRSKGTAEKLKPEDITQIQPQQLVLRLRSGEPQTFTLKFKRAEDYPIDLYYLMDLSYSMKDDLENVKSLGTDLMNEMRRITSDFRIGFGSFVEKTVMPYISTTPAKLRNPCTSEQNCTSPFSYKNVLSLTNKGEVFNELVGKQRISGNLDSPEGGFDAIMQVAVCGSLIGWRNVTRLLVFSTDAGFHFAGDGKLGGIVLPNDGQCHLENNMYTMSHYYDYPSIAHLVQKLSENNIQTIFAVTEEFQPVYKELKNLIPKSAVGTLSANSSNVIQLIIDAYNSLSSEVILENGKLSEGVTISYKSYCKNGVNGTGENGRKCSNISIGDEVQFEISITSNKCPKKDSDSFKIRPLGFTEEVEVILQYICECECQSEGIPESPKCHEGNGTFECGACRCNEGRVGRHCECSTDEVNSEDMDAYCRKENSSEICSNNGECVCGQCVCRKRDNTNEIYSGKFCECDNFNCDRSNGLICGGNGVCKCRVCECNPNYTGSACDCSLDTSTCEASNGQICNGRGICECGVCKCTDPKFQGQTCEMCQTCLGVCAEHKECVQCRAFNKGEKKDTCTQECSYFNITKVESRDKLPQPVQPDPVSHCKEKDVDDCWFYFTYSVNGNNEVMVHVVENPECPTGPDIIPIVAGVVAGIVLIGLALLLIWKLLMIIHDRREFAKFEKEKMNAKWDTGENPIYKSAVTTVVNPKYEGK
Sequence of Integrin beta-1 (Homo sapiens) + Integrin alpha-4 (Homo sapiens) (P13612 whole entry, looked up): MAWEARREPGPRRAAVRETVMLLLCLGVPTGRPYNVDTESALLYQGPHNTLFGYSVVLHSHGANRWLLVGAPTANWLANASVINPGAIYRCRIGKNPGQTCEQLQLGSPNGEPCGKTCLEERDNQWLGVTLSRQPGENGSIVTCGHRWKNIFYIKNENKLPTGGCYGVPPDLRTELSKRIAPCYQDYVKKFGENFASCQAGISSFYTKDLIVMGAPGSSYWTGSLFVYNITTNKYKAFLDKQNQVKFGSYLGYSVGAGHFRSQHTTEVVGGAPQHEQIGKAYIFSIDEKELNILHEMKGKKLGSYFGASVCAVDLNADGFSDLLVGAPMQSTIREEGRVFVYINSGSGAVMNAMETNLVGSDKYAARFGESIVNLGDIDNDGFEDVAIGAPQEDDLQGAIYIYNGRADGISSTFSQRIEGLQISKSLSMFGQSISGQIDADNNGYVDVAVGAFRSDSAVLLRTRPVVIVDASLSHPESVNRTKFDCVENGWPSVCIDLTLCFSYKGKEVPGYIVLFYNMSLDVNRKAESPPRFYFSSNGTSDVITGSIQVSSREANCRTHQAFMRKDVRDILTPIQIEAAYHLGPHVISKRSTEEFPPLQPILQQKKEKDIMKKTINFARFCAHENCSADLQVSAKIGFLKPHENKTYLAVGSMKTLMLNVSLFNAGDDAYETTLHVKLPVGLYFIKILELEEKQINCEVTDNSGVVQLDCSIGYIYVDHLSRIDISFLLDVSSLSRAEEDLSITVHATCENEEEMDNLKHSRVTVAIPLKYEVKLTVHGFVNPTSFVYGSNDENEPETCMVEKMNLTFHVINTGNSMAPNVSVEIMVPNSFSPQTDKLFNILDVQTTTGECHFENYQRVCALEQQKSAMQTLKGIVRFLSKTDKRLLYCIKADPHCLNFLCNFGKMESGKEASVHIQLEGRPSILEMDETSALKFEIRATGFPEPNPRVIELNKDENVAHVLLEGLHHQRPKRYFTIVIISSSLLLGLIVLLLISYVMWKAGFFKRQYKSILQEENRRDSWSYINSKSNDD

Regarding `CC(CCCC(C)(C)O)NC(=O)c1ccc(OC2CCN(C(=O)C3CC3)CC2)cc1` (stereo not drawn), the percent of DMSO control GFP in experiment [1] is 102% (inactive). Moreover, the GFP response vs DMSO in experiment [2] is 96.3% (inactive); in experiment [4], 108% (inactive). Moreover, in experiment [3], the percent response of DMSO control was 98.6% (inactive). In experiment [5], the GFP response, % of DMSO is 99.8% (inactive). For the same compound, the double positive events in experiment [6] was determined as 60.9%. The vesicle binding response in experiment [6] is 200% (inactive). Moreover, the inhibition is 20.1% (inactive) in [7], 10.3% (inactive) in experiment [11] and 3% (inactive) in experiment [15]. For the same compound, the superoxide response (% of plate) in experiment [8] is 97.8% (inactive). In [9], the aptamer binding inhibition is 1% (inactive). The response in experiment [10] is -15.1% (inactive); in experiment [12], -0.73% (inactive). For the same compound, the binding (% of control) in experiment [13] was 101% (inactive). The efflux inhibition (fraction of control) in experiment [14] is 0.08 (inactive). Also, in [16], the differentiation response was -12% (inactive).

Regarding `O=C(O)CCCNc1ccc(S(=O)(=O)Nc2ccccc2C(=O)O)cc1C(=O)O`, the percent of DMSO control GFP in [1] was 105% (inactive). For the same compound, the figures for the GFP response vs DMSO in [2] and in [4] were 94.1% (inactive) and 83.5% (inactive), respectively. Moreover, the percent response of DMSO control in [3] was 116% (inactive). Further, the GFP response, % of DMSO in [5] was 97% (inactive). In [6], the double positive events is 64.9%. In addition, the vesicle binding response in [6] is 187% (inactive). For the same compound, the inhibition in experiment [7] was 12% (inactive); in experiment [11], -4.62% (inactive); in experiment [15], 17% (inactive). In addition, the superoxide response (% of plate) in [8] is 101% (inactive). Moreover, the aptamer binding inhibition in experiment [9] is 5% (inactive). Also, the response is -8.58% (inactive) in experiment [10] and -5.39% (inactive) in experiment [12]. Besides, the binding (% of control) in experiment [13] is 102% (inactive). In addition, the efflux inhibition (fraction of control) in experiment [14] was -0.14 (inactive). For the same compound, the differentiation response in [16] is 4.15% (inactive).

For the compound `COc1cc(C2C(C(C)=O)=C(O)C(=O)N2c2ccc(C)cc2)ccc1O` (stereo not drawn), the percent of DMSO control GFP in [1] was 100% (inactive). Besides, the GFP response vs DMSO was 104% (inactive) in [2] and 97.3% (inactive) in [4]. In experiment [3], the percent response of DMSO control is 100% (inactive). In experiment [5], the GFP response, % of DMSO was 97.5% (inactive). The same compound registered a double positive events in [6] of 57.9%. The vesicle binding response in [6] was 75.1% (inactive). Besides, the inhibition was -16% (inactive) in [7], 51.5% (inactive) in experiment [11] and -2% (inactive) in experiment [15]. For the same compound, the superoxide response (% of plate) in experiment [8] was 107% (inactive). Moreover, the aptamer binding inhibition in experiment [9] is 3% (inactive). The response is -1.25% (inactive) in experiment [10] and -8.34% (inactive) in experiment [12]. Besides, the binding (% of control) in experiment [13] is 95.1% (inactive). Besides, the efflux inhibition (fraction of control) in [14] was -0.17 (inactive). For the same compound, the differentiation response in [16] was 17.8% (inactive).

For the compound `CC(C)C12CN3CC(C(C)C)(CN(C1)C31C(=O)Nc3ccccc31)C2=O` (stereo not drawn), the percent of DMSO control GFP in experiment [1] was 106% (inactive). Besides, the GFP response vs DMSO in experiment [2] is 98.7% (inactive); in experiment [4] it was 101% (inactive). In addition, the percent response of DMSO control in experiment [3] was 99.7% (inactive). Further, in experiment [5], the GFP response, % of DMSO is 98% (inactive). The compound also returned a double positive events in [6] of 66.4%. Further, in experiment [6], the vesicle binding response is 190% (inactive). Further, the inhibition in [7] was 1.59% (inactive); in experiment [11], -3.03% (inactive); in [15], 8% (inactive). Besides, in experiment [8], the superoxide response (% of plate) is 110% (inactive). In addition, in experiment [9], the aptamer binding inhibition is 3% (inactive). The values for the response in [10] and in [12] were 9.28% (inactive) and -0.51% (inactive), respectively. Further, the binding (% of control) in experiment [13] was 103% (inactive). In experiment [14], the efflux inhibition (fraction of control) was 0 (inactive). For the same compound, the differentiation response in experiment [16] is -11.9% (inactive).
